Our source for the outcome values is PubChem BioAssay (Tox21).

Inconclusive results are not listed. Active and inactive are the calls of the source. Calls come from the whole dose curve; as a rule, active = well fitted activation curve with a large enough effect in the signal ratio in the repeat runs (not every such curve was filed as active); inconclusive = weak or mixed curves, or effect the other way; inactive = flat fitted curve, though single readings scatter; the % refers to the signal ratio.

This experiment can be described thus: qHTS assay to identify small molecule agonists of the endoplasmic reticulum stress response signaling pathway (AID 1159516). The note with it: ESRE-bla HeLa, ER stress beta-lactamase reporter, 5 h; series mostly up to 61 µM. The source says: National Center for Advancing Translational Sciences [NCATS]
NIH Chemical Genomics Center [NCGC]
U.S. Environmental Protection Agency [EPA]
National Institutes of Environmental Health Sciences [NIEHS]
National Toxicology Program [NTP]
U.S. Food and Drug Administration [FDA]
Endoplasmic Reticulum (ER) plays an important role in cellular signaling, protein folding/maturation, stress response, lipid biosynthesis, calcium storage and release etc. Under stress conditions, proteins in ER misfold or unfold, and leading to the expression of ER stress responsive genes. ER stress has been associated with a variety of pathophysiological conditions such as cancer, inflammation, neurodegenerative diseases, diabetes, ischemic heart disease etc. To identify the compounds that induce ER stress response, an ER stress reporter cell line, CellSensor ESRE-bla HeLa (Life Technologies, Carlsbad, CA) containing a beta-lactamase reporter gene under control of the Endoplasmic reticulum Stress Response Element (ESRE) was used to screen Tox21 10K compound library.
Tox21 Assay Protocol Summary:
ESRE-bla HeLa cells were dispensed at 1,500 cells/6 uL of assay medium per well into black wall/clear-bottom 1536-well plates using a Multidrop Combi (ThermoFisher Scientific, Waltham, MA) dispenser. After the assay plates were incubated at 37 C and 5% CO2 for an overnight, 23 nL of compounds dissolved in DMSO, positive controls or DMSO only was transferred to the assay plate by a Pintool station (Kalypsys, San Diego, CA). The assay plates were incubated at 37 C and 5% CO2 for 5 hr. One uL of LiveBLAzer B/G FRET substrate (Life Technologies) was added using a Flying Reagent Dispenser (Aurora Discovery, San Diego, CA) and the plates were incubated at room temperature for 2 hr. Fluorescence intensity (405 nm excitation, 460 nm and 530 nm emissions) was measured using an Envision plate reader (PerkinElmer, Shelton, CT).
A general note: Quantitative high-throughput screening tests each substance at several concentrations.
`N#Cc1ccccc1`: the call was inactive.
With `N[C@H](Cc1c[nH]c2ccccc12)C(=O)O` the entry was “inactive”; with `CN(C)c1ccc(Cc2ccc(N(C)C)cc2)cc1`, “inactive”; with `Cc1ccc(C(C)C)c(O)c1`, “inactive”.
With `COc1ccc([N+](=O)[O-])cc1N` the entry was “inactive”; with `CCNC(=S)NCC`, “inactive”; with `CC(C)CC(=O)CC(C)CC(C)C` (stereo not given), “inactive”.
The same measure for `CC1(C)OC[C@@H]2O[C@@]3(C(=O)O)OC(C)(C)O[C@H]3[C@@H]2O1`: “inactive”.
With `CCCCCCC=O`, the compound was called inactive.
The same measure for `OCc1cccc(Oc2ccccc2)c1`: “inactive”; for `O=C(O)Cn1c(=O)n(Cc2ccc(Br)cc2F)c(=O)c2ccc(Cl)cc21`: “inactive”; for `O=C(O)c1ccc(C(=O)O)c(C(=O)O)c1`: “inactive”.
With `CC(C)OP(=O)(CP(=O)(OC(C)C)OC(C)C)OC(C)C` the entry was “inactive”; with `CC(O)CC(C)(C)O` (stereo not given), “inactive”; with `O=c1[nH]cnc2[nH]ncc12`, “inactive”.
Take `CC(C)=CCl`: the compound was called inactive.
As for `CCOC(=O)n1ccn(C)c1=S`, the compound was classed as inactive.
As for `C=CC(C)CCCC(C)(C)O` (stereo not given), the call was inactive.
With `CC(=O)c1ccc(O)cc1` the entry was “inactive”; with `C=C(C)[C@H]1CC=C(C)C(=O)C1`, “inactive”.
The same measure for `CCCCCCCC=O`: “inactive”; for `CN1C(=O)CC[C@H]1c1cccnc1`: “inactive”.
The same measure for `O=C(O)c1cc2ccccc2cc1O`: “inactive”; for `CCCCCCCCCCCCCCCC(=O)OC(C)C`: “inactive”.
Consider `CC(=O)CC(C)(C)O`, for which the outcome was inactive.
With `O=C(O)CCCCCCCCC(=O)O` the entry was “inactive”; with `O=S(=O)(O)c1ccc(N=Nc2c(O)ccc3cc(S(=O)(=O)O)ccc23)cc1`, “inactive”; with `COc1cc(OC)c(C(=O)CCCN2CCCC2)c(OC)c1`, “inactive”.
The same measure for `COC(=O)CCCC(=O)OC`: “inactive”.
The same measure for `C[C@]12CCC(=O)C=C1CC[C@@H]1[C@@H]2[C@@H](O)C[C@@]2(C)[C@H]1CC[C@]2(O)C(=O)CO`: “inactive”.
Regarding `CC1(C)S[C@@H]2[C@H](NC(=O)COc3ccccc3)C(=O)N2[C@H]1C(=O)O`, the result was inactive.
The same measure for `CC(=O)OCCOC(C)=O`: “inactive”.
With `O=C1C(c2[nH]c3ccccc3c2O)=Nc2ccccc21` the entry was “inactive”; with `CC(=O)OC1CC(C)OC(C)O1` (stereo not given), “inactive”; with `COCCCN`, “inactive”.
Consider `CCCCCCCCCCCC(=O)OC`, for which the compound was classed as inactive.
Regarding `CC1(C)NC(=O)NC1=O`, the outcome was inactive.
The same measure for `NCCCCCCN`: “inactive”.
The same measure for `CCCOC(=O)c1ccccc1`: “inactive”; for `c1ccc(Oc2ccccc2)cc1`: “inactive”.
